In all, about 340,000 compounds went through this assay and about 2,300 (0.68%) were called active. The sample holds actives, similar compounds and a random draw of the others, so the mix is not that of the screen. Unmarked numbers belong to inactive results. Cut-off read from the data, not from the text of the source: active = growth rescue above about 28% (passing the limit was not always enough); inconclusive = no clear call, values can overlap the other calls.

A short description of the assay: rescue of yeast from PfHsp40 toxicity, primary screen, S. cerevisiae, ATP luminescence (AID 504582).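 Note: yeast W303a lacking pdr1 and pdr3 grown in galactose medium; growth measured after three days at 30 °C.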 The following applies: S. cerevisiae expressing PfHsp40, growth rescue, at 12.5 µM, active compounds read high.
In the case of `COc1ccc(N2C(=O)/C(=C\c3ccco3)N=C2SCC(N)=O)cc1Cl`, the growth rescue was -0.407%.
Under `CN(c1ccc(C(=O)NCCC2=CCCCC2)cc1)S(C)(=O)=O` stands -0.452%; under `CCCCCC(O)c1cccc(OCc2ccc3ccccc3n2)c1` (stereo not drawn), 57.6% (active).
On to `CCCCn1nc(C(=O)Nc2cccc(C(=O)NC3CC3)c2)c2ccccc2c1=O`, for which the growth rescue is 1.46%.
Under `Cc1ccccc1-c1n[nH]c(=S)n1/N=C/c1ccc(-c2ccccc2Br)o1` stands 0.454%; under `COc1ccc(N(C)S(=O)(=O)c2ccc3c(c2)CC(C)N3C(=O)C2CC2)c(OC)c1` (stereo not drawn), 2.19%.
Under `O=C(NNC(=S)NC(=O)c1cn(-c2ccccc2)nc1-c1ccccc1)c1ccncc1` stands 117% (active).
Under `CCN(C(=O)C1CCCN(c2nc(-c3ccc(OC)cc3)no2)C1)c1ccc(OC)cc1` (stereo not drawn) stands 61.7% (active).
Regarding `CCCCNC(=O)CSc1nccn1Cc1ccccc1`, the growth rescue is 0.912%.
For `O=C1C2N=NN(CC(=O)N3N=C(c4cccc5ccccc45)CC3c3ccccc3)C2C(=O)N1c1ccccc1` (stereo not drawn), the growth rescue is -1.21%.
On to `Cc1ccc(NC(=O)CN(C)C(=O)COC(=O)C(C)(C)Oc2ccc(Cl)cc2)cc1`, for which the growth rescue was -0.952%.
Turning to `Cc1cccc(NC(=O)c2ccc(S(=O)(=O)N(C)c3ccccc3)cc2)n1`, the growth rescue is -1.12%.
Under `Cc1ccc(-c2nc(CSCC(=O)NC3CCN(Cc4ccccc4)CC3)c(C)o2)cc1` stands 0.251%.
As for `COc1cc(C)cc(CN2CCC(Cc3ccccc3)CC2)c1O`, the growth rescue is 0.509%.
Take `COc1ccc2c(c1)c1ncn(Cc3ccccn3)c(=O)c1n2C`: the growth rescue is -0.652%.
As to `O=C(CN1C(=O)NC2(CCCCC2)C1=O)NCCC1=CCCCC1`, the growth rescue was -1.2%.
The same measure for `Cc1ccc(Cc2cncc(O)c2)cc1S(=O)(=O)O`: -2.67%; for `c1ccc(C(=NNc2nc3ccccc3s2)c2ccccn2)cc1`: 223% (active).
Consider `COc1ccc(CCNC(=O)COc2ccc3c(c2)OCO3)cc1`, for which the growth rescue was -0.845%.
Under `COc1ccc(C(=O)NC(=S)NNC(=O)CCc2ccccc2)cc1` stands 277% (active); under `Cc1c(NS(=O)(=O)c2cc(C(=O)NCCc3ccc(F)cc3)cc(Cl)c2Cl)c(=O)n(-c2ccccc2)n1C`, -0.709%.
The same measure for `CCn1c(O)c2ccc(C(=O)N=NC(=O)c3cccnc3)cc2c1O`: -1.24%; for `CCOc1ccccc1NC(=O)C1CCCN(S(=O)(=O)c2ccccc2)C1` (stereo not drawn): 0.502%.
Under `Cc1ccc(C(NC(=O)N2CCCC2)C(Cl)(Cl)Cl)cc1F` (stereo not drawn) stands -0.492%.
`Cc1ccnc2nc(C(=O)Nc3nnc(-c4ccccc4)o3)nn12`: the growth rescue is -0.238%.
Under `S=C(NCCCc1ccccc1)Nc1ccc(Br)cc1` stands 263% (active).
The same measure for `Cc1ccc(NN=Nc2nc3c([nH]2)c(=O)n(C)c(=O)n3C)cc1`: -0.566%; for `COC(=O)C1CCCCN1C(=O)c1ccc(OC2CCN(C(C)=O)CC2)c(OC)c1` (stereo not drawn): 1.77%; for `CN(C)CCCn1c(SCCN2C(=O)c3ccccc3C2=O)nc2ccccc2c1=O`: -0.077%.
The same measure for `COc1ccc(NC(=O)COC(=O)c2ccncc2)c(OC)c1`: -0.471%; for `CC(C)N(C(=O)CSc1nnc(NC2CC2)s1)c1ccccc1`: 0.892%; for `O=C(N/N=C/c1sc(N2CCCCC2)nc1-c1cccs1)c1cccnc1`: 140% (active).
For the molecule `O=C(O)CN1c2cccc3cccc(c23)S1(=O)=O`, the growth rescue is 0.021%.
The same measure for `NC(=O)Cn1nc([N+](=O)[O-])nc1Oc1ccc(Br)cc1`: 1.81%; for `CN1c2ccc([N+](=O)[O-])cc2C(C)(C)C12C=Cc1cc(C(=O)O)ccc1O2` (stereo not drawn): 200% (active); for `CC1=C(C)CC(C(=O)NNC(=O)c2ccccc2O)C(C(=O)O)C1` (stereo not drawn): 1.17%.
Under `CC(C)(C)CC(C)(C)NCC(O)COCCOc1ccc(Br)cc1` (stereo not drawn) stands 0.077%.
With `O=C(Nc1ccc2sc3ccccc3c(=O)c2c1)c1ccccc1Cl`, the growth rescue is -0.178%.
Under `COc1ccc(N2CCN(C(=O)CNC(=O)c3ccc(C(C)(C)C)cc3)CC2)cc1` stands -0.643%; under `O=C(NCCC1=CCCCC1)c1ccc(-n2cncn2)cc1`, 0.575%.
For `O=S(=O)(NCCc1ccccc1)c1ccccc1`, the growth rescue was -1.03%.
Take `CC1(C)NC(=O)N(CCCCSc2ccc(Cl)cc2)C1=O`: the growth rescue was 0.18%.
For the molecule `Cn1c(C(=O)N2CCCC(C(=O)NCc3ccccc3)C2)cc2sccc21` (stereo not drawn), the growth rescue is 0.412%.
The same measure for `O=S(=O)(NCc1ccccc1)c1ccc(S(=O)(=O)N2CCCC2)cc1`: 0.759%.
Under `Cc1c(C(=O)Nc2ccccn2)oc2ccc(Br)cc12` stands -0.794%.
Under `COc1ccc(/C=C(\C#N)c2c[nH]c3ccccc23)cc1` stands 509% (active); under `O=S(=O)(NC1CC1)c1ccc(Cl)cc1`, -0.92%; under `COc1ccc(CNC(=O)COC(=O)c2sccc2C)cc1OC`, -0.071%.
`O=C(NCCCN1CCCC1=O)c1ccc(S(=O)(=O)Nc2ccccc2)cc1`: the growth rescue was -0.823%.
The same measure for `CCC(O)CNc1nc(-n2nc(C)cc2C)nc2sc3c(c12)CC(C)(C)OC3` (stereo not drawn): 0.423%; for `Cc1cccc(C)c1NC(=O)CCCSc1nnc(-c2ccco2)n1-c1ccccc1`: 0.934%.
Under `CC/C(=N\NC(=O)c1ccccc1O)c1c(O)n(Cc2ccccc2)c(=O)[nH]c1=O` stands 44.8% (active); under `CCOC(=O)c1ccccc1NC(=O)COC(=O)CCC(=O)N1CCOCC1`, -0.942%.

(Values after PubChem BioAssay AID504582 (Broad Institute, 2011).)
